Measured values published in PubChem BioAssay (NCI).
About 83,000 compounds went through this panel and 20% of them were active in at least one assay; those are over-represented in the sample as a whole.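 Cell lines were cultured in 96-well plates, exposed to a single compound concentration, and assessed for percent growth 48 hours later.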 Active and inactive are the calls of the source. How the source made its calls: active means growth percent below 10; inactive means the rest.

How the values were obtained:
Experiment in all cases: NCI-60 one-dose screen, 48 h (100 = growth as untreated, 0 = no growth, -100 = all killed)
Settings in all cases: 10 µM
T-47D breast = system: T-47D breast
BT-549 breast = system: BT-549 breast
MDA-MB-435 melanoma = system: MDA-MB-435 melanoma
SW-620 colon = system: SW-620 colon
MCF7 breast = system: MCF7 breast
HCT-116 colon = system: HCT-116 colon
HCC-2998 colon = system: HCC-2998 colon
KM12 colon = system: KM12 colon

Measured: growth

Fc1ccc(Nc2ccnc(N3CCN(c4ccnc5cc(Cl)ccc45)CC3)n2)cc1
inactive: BT-549 breast 75.1% | MDA-MB-435 melanoma 48.6% | SW-620 colon 63.2% | MCF7 breast 19.2% | HCT-116 colon 15.4% | HCC-2998 colon 62.6% | KM12 colon 42.1%
active: T-47D breast -0.414%

N=C(N)c1ccc(-c2ccc(-c3cccs3)s2)nc1
inactive: T-47D breast 43% | BT-549 breast 91% | MDA-MB-435 melanoma 44.5% | SW-620 colon 22.4% | MCF7 breast 17.8% | HCT-116 colon 18.5%
active: HCC-2998 colon -52.7%

COc1ccccc1S(=O)(=O)Nc1ccc2c(c1)CN(C)C(=O)N2
inactive: T-47D breast 31.4% | BT-549 breast 101% | MDA-MB-435 melanoma 34.2% | SW-620 colon 59.4% | MCF7 breast 21.5% | HCT-116 colon 49.7% | HCC-2998 colon 64.4% | KM12 colon 45%

N#CC1C=Cc2c(ccc3ccccc23)N1C(=O)c1ccccc1 (stereo not given)
active: MDA-MB-435 melanoma -31.4% | KM12 colon -6.86%
inactive: T-47D breast 56.7% | BT-549 breast 33.5% | SW-620 colon 21.8% | MCF7 breast 21.5% | HCT-116 colon 12% | HCC-2998 colon 10.3%

Cc1ccc(C2C=C(c3ccc(Cl)cc3)N=C3SC=CN32)c(Br)c1 (stereo not given)
inactive: T-47D breast 56.8% | BT-549 breast 61.1% | MDA-MB-435 melanoma 47.1% | SW-620 colon 53.9% | MCF7 breast 21.5% | HCC-2998 colon 91.4% | KM12 colon 78.5%
active: HCT-116 colon 5.04%

COc1cccc2c1C(=O)c1c(O)c3c(c(O)c1C2=O)C[C@@](O)(C(=O)COC(=O)c1ccccc1)C[C@@H]3OC1CC(N)C(O)C(C)O1 (stereo not given in full)
active: T-47D breast -71.7% | BT-549 breast -76.9% | MDA-MB-435 melanoma -97.7% | SW-620 colon -81.9% | MCF7 breast -66.2% | HCT-116 colon -75% | HCC-2998 colon -93% | KM12 colon -95.6%

CCCCCc1cc[n+](CC(=O)c2ccc(Cl)cc2)cc1
inactive: T-47D breast 90.6% | BT-549 breast 86.6% | MDA-MB-435 melanoma 86.7% | SW-620 colon 83.2% | MCF7 breast 89.7% | HCT-116 colon 59% | HCC-2998 colon 91% | KM12 colon 73.4%

Cc1noc(C)c1-c1ccc2nc(NC(=O)[C@H]3CCN(C#N)C3)cn2c1
inactive: T-47D breast 54.8% | BT-549 breast 76.3% | MDA-MB-435 melanoma 81.7% | SW-620 colon 83.6% | MCF7 breast 71.1% | HCT-116 colon 82.1% | HCC-2998 colon 90.4% | KM12 colon 91.3%

COc1cccc(-c2nnc(COc3ccc(-c4nc5ccccc5[nH]4)cc3OC)o2)c1
inactive: T-47D breast 73.6% | BT-549 breast 81.7% | MDA-MB-435 melanoma 94.9% | SW-620 colon 110% | MCF7 breast 73.6% | HCT-116 colon 73% | HCC-2998 colon 105% | KM12 colon 98%

CN(C)c1ccc2c(c1)OC(N)=C(C#N)C2c1ccc2c(c1)CCCN2C (stereo not given)
active: MDA-MB-435 melanoma -5.69% | HCT-116 colon 7.88%
inactive: T-47D breast 44.5% | BT-549 breast 49.4% | SW-620 colon 35% | MCF7 breast 18.1% | HCC-2998 colon 26.7% | KM12 colon 23.1%

CS(=O)(=O)Nc1ccc(Nc2c3ccccc3nc3cc(Cl)ccc23)cc1
inactive: T-47D breast 26.9% | BT-549 breast 52.4% | MDA-MB-435 melanoma 54.1% | SW-620 colon 30.4% | MCF7 breast 18.6% | HCT-116 colon 16.5% | HCC-2998 colon 42.6% | KM12 colon 48.2%

Cc1cc(C)c2c(Nc3ncnc4c3sc3nc(C)cc(C)c34)n[nH]c2n1
inactive: T-47D breast 89.8% | BT-549 breast 101% | MDA-MB-435 melanoma 98.7% | SW-620 colon 101% | MCF7 breast 103% | HCT-116 colon 103% | HCC-2998 colon 113% | KM12 colon 111%

CC(C)c1ncc(CO)n1Cc1c(Cl)cccc1Cl
inactive: T-47D breast 73.8% | BT-549 breast 104% | MDA-MB-435 melanoma 102% | SW-620 colon 100% | MCF7 breast 99.5% | HCT-116 colon 102% | HCC-2998 colon 109% | KM12 colon 101%

CN(C)CCCN(Cc1ccccc1O)C(=S)Nc1ccc(Cl)cc1
inactive: T-47D breast 93.4% | BT-549 breast 105% | MDA-MB-435 melanoma 109% | SW-620 colon 100% | MCF7 breast 99% | HCT-116 colon 108% | HCC-2998 colon 83.4% | KM12 colon 105%

Cc1cc(C)c(C(=O)OC(C)CNC2CCCCC2)c(C)c1 (stereo not given)
inactive: T-47D breast 100% | BT-549 breast 92.4% | MDA-MB-435 melanoma 90.8% | SW-620 colon 100% | MCF7 breast 97.8% | HCT-116 colon 86.3% | HCC-2998 colon 103% | KM12 colon 98.2%

Nc1ccccc1NC(=O)CCCCCCC(=O)Nc1ccc2c(c1)/C(=C/c1ccc[nH]1)C(=O)N2
inactive: T-47D breast 37.9% | BT-549 breast 22% | MDA-MB-435 melanoma 37.8% | SW-620 colon 47.4% | MCF7 breast 15.9% | HCT-116 colon 17% | HCC-2998 colon 70.2% | KM12 colon 13.7%

CC(=O)Nc1ccc2c(c1)C(N1CC3CCC(CC3)C1)c1ccccc1-2 (stereo not given)
inactive: T-47D breast 66.6% | BT-549 breast 126% | MDA-MB-435 melanoma 99.4% | SW-620 colon 83.8% | MCF7 breast 96.7% | HCT-116 colon 71.9% | HCC-2998 colon 99.5% | KM12 colon 80.7%

COc1ccc(C2C=C(c3ccc(Cl)cc3)N=C3SC=CN32)c(Br)c1 (stereo not given)
inactive: T-47D breast 71.8% | BT-549 breast 96.7% | MDA-MB-435 melanoma 69.2% | SW-620 colon 91.3% | MCF7 breast 75.3% | HCT-116 colon 54% | HCC-2998 colon 86.9% | KM12 colon 62.3%

CCc1c(C(=O)NCc2c(O)ccc3cccc(O)c23)[nH]c(C)c1C(C)=O
active: T-47D breast 9.15%
inactive: BT-549 breast 34.5% | MDA-MB-435 melanoma 35.1% | SW-620 colon 68.7% | MCF7 breast 11.6% | HCT-116 colon 42.3% | HCC-2998 colon 47.9% | KM12 colon 31.2%

CCOC(=O)[C@@H](Cc1ccccc1)NC(=O)c1[nH]c2ccc(Cl)cc2c(=O)c1C
inactive: T-47D breast 87.1% | BT-549 breast 108% | MDA-MB-435 melanoma 103% | SW-620 colon 96.3% | MCF7 breast 96.8% | HCT-116 colon 65.2% | HCC-2998 colon 87.6% | KM12 colon 97%

Oc1ccccc1-c1nnc(Cn2c(Cc3cccc4ccccc34)nc3ccccc32)o1
inactive: T-47D breast 89.6% | BT-549 breast 101% | MDA-MB-435 melanoma 111% | SW-620 colon 103% | MCF7 breast 102% | HCT-116 colon 100% | HCC-2998 colon 104% | KM12 colon 98.8%

CC1(CO)CCCC12OCCO2 (stereo not given)
inactive: T-47D breast 111% | BT-549 breast 99.9% | MDA-MB-435 melanoma 92.8% | SW-620 colon 108% | MCF7 breast 95.2% | HCT-116 colon 105% | HCC-2998 colon 111% | KM12 colon 112%

COc1ccc(/C=C2\CCC3C(CCCC34OCCO4)C2=O)cc1 (stereo not given)
inactive: T-47D breast 75.4% | BT-549 breast 88.4% | MDA-MB-435 melanoma 29.9% | SW-620 colon 75.6% | MCF7 breast 70.6% | HCT-116 colon 92.4% | HCC-2998 colon 92.4% | KM12 colon 67.7%

COc1cc(/C=C/C(=O)c2cc(-c3ccc(F)cc3)ccc2O)cc(OC)c1OC
inactive: T-47D breast 42.1% | BT-549 breast 88% | MDA-MB-435 melanoma 70.7% | SW-620 colon 80.9% | MCF7 breast 68.6% | HCT-116 colon 60% | HCC-2998 colon 93.1% | KM12 colon 86%

CC(C)(C)CC(C)(C)c1ccc(O)c(Cc2ccc(Cl)cc2Cl)c1
active: T-47D breast -72.9% | BT-549 breast -95.1% | MDA-MB-435 melanoma -81.1% | SW-620 colon -84.9% | MCF7 breast -88.9% | HCT-116 colon -91.8% | HCC-2998 colon -89.1% | KM12 colon -88.5%

COc1ccc(Cn2cc3c(c2-c2cc(OC)c(OC)c(OC)c2)CCc2cnoc2-3)cc1N
inactive: T-47D breast 43.4% | BT-549 breast 26.3% | SW-620 colon 20.4% | MCF7 breast 16%
active: MDA-MB-435 melanoma -37% | HCT-116 colon 0.095% | HCC-2998 colon -9.27% | KM12 colon 1.77%

COc1cccc2c1O/C(=C\c1ncc([N+](=O)[O-])n1C)C2=O
inactive: T-47D breast 97.5%
active: BT-549 breast -63.6% | MDA-MB-435 melanoma -62.5% | SW-620 colon -20% | MCF7 breast 3.84% | HCT-116 colon -53.2% | HCC-2998 colon -54.9% | KM12 colon -50.6%

COc1cc(/C=C/C(=O)c2cc(-c3ccc(C(F)(F)F)cc3)ccc2O)cc(OC)c1OC
inactive: T-47D breast 35.7% | BT-549 breast 73.2% | MDA-MB-435 melanoma 48.4% | SW-620 colon 54.9% | MCF7 breast 43.8% | HCT-116 colon 46.6% | HCC-2998 colon 94.6% | KM12 colon 69.2%

CC(=O)c1ccc(NCn2nc(-c3ccc(Cl)cc3)oc2=S)cc1
inactive: T-47D breast 80% | BT-549 breast 99.1% | MDA-MB-435 melanoma 105% | SW-620 colon 104% | MCF7 breast 95.7% | HCT-116 colon 93.3% | HCC-2998 colon 99.7% | KM12 colon 93.1%

O=c1c2cccc3c(Nc4ccc(Br)cn4)ccc(c32)c2nc3ccccc3n12
inactive: T-47D breast 18.9% | BT-549 breast 84.4% | MDA-MB-435 melanoma 97% | SW-620 colon 94.8% | HCT-116 colon 88.2% | HCC-2998 colon 74.8% | KM12 colon 77.2%
active: MCF7 breast 4.15%

CCN(CC)CCOC(=O)c1ccc(N=Nc2ccc(O)c(OC)c2)cc1
inactive: T-47D breast 86.6% | BT-549 breast 101% | MDA-MB-435 melanoma 103% | SW-620 colon 103% | MCF7 breast 95.6% | HCT-116 colon 93.9% | HCC-2998 colon 103% | KM12 colon 103%

CCc1c(C)[nH]c(=O)c(C(N)=O)c1C#N
inactive: T-47D breast 94.1% | BT-549 breast 97.4% | MDA-MB-435 melanoma 101% | SW-620 colon 97.7% | MCF7 breast 97% | HCT-116 colon 95.7% | HCC-2998 colon 87.7% | KM12 colon 106%
